# STAT3 binder – STAT3 (human) binding; Small molecule microarray, His-STAT3 binding, anti-His fluorescence; calls only; actives 0.2% (n = 17,000); AID 624138;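 active = compounds whose four printed spots each show fluorescence over background unusually high for their array block, chance value under 7%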
# NFkB binder – NF-kappa-B p105 (human) binding. P19838. Small molecule microarray, anti-His fluorescence binding. calls only. actives 1.3% (n = 17,000). AID 624139;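 active = spot fluorescence over background significantly raised, with a chance value under 7% in all four replicate spots of the compound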;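 also: probe protein is his-tagged human p50 processed subunit at 1 µg/ml; raw spot fluorescence signals with no normalization applied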
# p53 mut binder – binders of human mutant p53. calls only. AID 624136. actives 0.4% (n = 17,000). small molecule microarray binding, anti-GST fluorescence;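 active = compounds whose four printed spots each glow above background more than chance allows, each with a p-value under 7%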
# Myc binder – c-Myc (human) binding | P01106 | small molecule microarray, His-c-Myc binding, anti-His fluorescence | AID 624141 | calls only | actives 1.5% (n = 17,000);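 active = spot fluorescence over background with P-value below 7% in all four replicate spots, showing protein binding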;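 also: score is binary with 100 for all four spots passing and 0 otherwise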
# Target sequence (P01106 whole entry, looked up): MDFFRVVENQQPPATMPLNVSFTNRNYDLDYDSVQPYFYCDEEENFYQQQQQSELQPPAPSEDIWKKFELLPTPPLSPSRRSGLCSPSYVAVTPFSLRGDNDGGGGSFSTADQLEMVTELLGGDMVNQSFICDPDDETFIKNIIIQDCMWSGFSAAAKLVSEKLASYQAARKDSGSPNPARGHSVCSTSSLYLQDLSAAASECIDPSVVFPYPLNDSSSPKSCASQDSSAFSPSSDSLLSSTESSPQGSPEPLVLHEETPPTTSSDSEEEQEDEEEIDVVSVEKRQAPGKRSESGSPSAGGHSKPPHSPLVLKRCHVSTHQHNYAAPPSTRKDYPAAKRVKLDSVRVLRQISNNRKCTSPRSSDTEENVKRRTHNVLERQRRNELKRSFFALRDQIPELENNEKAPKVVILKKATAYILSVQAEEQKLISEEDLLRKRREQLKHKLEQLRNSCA
# * = called active by the depositor; i = inactive; nt = not tested or not shown; + = active, no number. Most compounds without a hit are left out; they make up all but 2.5% or so of the library.
SMILES,STAT3 binder,NFkB binder,p53 mut binder,Myc binder
C[C@@H]1CN([C@H](C)CO)C(=O)c2cccc(NC(=O)Nc3ccc(C(F)(F)F)cc3)c2O[C@H]1CN(C)C(=O)NC1CCCCC1,+,+,i,+
COCCNC(=S)Nc1nc(OC)cc(OC)n1,i,i,i,+
CC(C)CNC(=O)[C@@]1(C)c2ccccc2C(=O)N(Cc2cc(F)cc(C(F)(F)F)c2)[C@H]1c1ccc(CO)cc1,i,i,i,i
C[C@H]1CN([C@@H](C)CO)C(=O)c2cccc(NC(=O)NC3CCCCC3)c2O[C@H]1CN(C)S(=O)(=O)c1ccc(Cl)cc1,i,i,i,+
C[C@@H]1CCCCO[C@@H](CN(C)Cc2ccc(C(=O)O)cc2)[C@@H](C)CN([C@H](C)CO)C(=O)c2cc(NC(=O)Nc3ccc(F)cc3)ccc2O1,i,i,i,i
[N-]=[N+]=NCc1ccccc1C[C@@]1(C(=O)N2CCOCC2)N=C(c2ccc(OCCCO)cc2)O[C@@H]1c1ccccc1,i,i,i,i
O=C1O[C@@H](c2ccccc2)[C@@H](c2ccccc2)N2[C@@H](c3ccc(OCCO)cc3)[C@]3(C(=O)Nc4ccccc43)[C@@H](C(=O)N3CCCCCCC3)[C@H]12,i,+,+,+
COc1ccc(Cl)cc1NC(=S)NCCn1cc(Cl)cn1,i,i,i,+
Clc1ccc(CSc2nnc(-c3ccco3)n2Cc2ccco2)c(Cl)c1,i,i,+,i
C[C@H](CO)N1C[C@H](C)[C@H](CN(C)C(=O)CCC(F)(F)F)OCCCC[C@H](C)Oc2ccc(NC(=O)CCC(F)(F)F)cc2C1=O,i,+,i,+
Cc1noc(C)c1S(=O)(=O)Nc1ccc2c(c1)CC(=O)N([C@@H](C)CO)C[C@H](C)[C@H](CN(C)Cc1ccc(-c3ccccc3)cc1)O2,i,i,i,i
O=C(Nc1ccccc1)C1=C[C@H](c2ccc(C(F)(F)F)cc2)C[C@H](OCCCCO)O1,i,i,i,i
C[C@@H]1CN([C@@H](C)CO)C(=O)c2cc(NS(C)(=O)=O)ccc2O[C@@H](C)CCCCO[C@@H]1CN(C)C(=O)Nc1ccc(C(F)(F)F)cc1,+,i,i,i
C[C@@H]1CCCCO[C@@H](CN(C)C(=O)C2CCCCC2)[C@@H](C)CN([C@H](C)CO)C(=O)c2cc(NS(=O)(=O)c3cccs3)ccc2O1,i,+,i,+
COc1ccc(NC(=O)c2ccc(OC(C)C(=O)O)cc2)cc1Cl (centres undefined),i,+,i,i
Cc1ccc(-c2nn(C)c(=O)c3ccccc23)cc1CNC(=O)CN1C(=O)c2ccccc2C1=O,i,i,i,i
CCc1ccc(S(=O)(=O)NCC(=O)O)cc1,i,+,i,+
C[C@@H]1CN([C@@H](C)CO)C(=O)c2cc(NC(=O)Nc3ccccc3)ccc2O[C@@H](C)CCCCO[C@H]1CN(C)Cc1ccncc1,i,i,i,+
C[C@H]1CCCCO[C@H](CN(C)C(=O)CCC(F)(F)F)[C@@H](C)CN([C@@H](C)CO)C(=O)c2cc(NS(C)(=O)=O)ccc2O1,i,+,i,+
Cc1ccc(C)c(OC(=O)CS(=O)c2ccccc2[N+](=O)[O-])c1 (centres undefined),i,i,i,i
Cc1ccc(NC(=O)CSc2nc(O)c(C)c(=O)n2-c2ccccc2F)c(C)c1,i,i,i,i
COC(=O)[C@]1(Cc2ccccc2N=[N+]=[N-])N=C(c2ccc(OCCCO)cc2)O[C@@H]1c1ccccc1N=[N+]=[N-],i,i,i,i
C[C@@H]1CN([C@H](C)CO)C(=O)c2cc(NC(=O)Nc3ccc4c(c3)OCO4)ccc2O[C@@H]1CN(C)CC1CCCCC1,i,i,+,i
COc1ccc(C#Cc2ccc3c(c2)[C@]2(C(=O)N3)[C@H](c3ccc(OCCO)cc3)N3[C@H](c4ccccc4)[C@H](c4ccccc4)OC(=O)[C@H]3[C@@H]2C(=O)N2CCc3cc(OC)c(OC)cc3C2)cc1,i,+,i,i
Cc1ccc(S(=O)(=O)NC(Cc2c[nH]c3ccccc23)C(=O)O)cc1 (centres undefined),i,i,i,i
CC(C)NC(=O)N(C)C[C@H]1OCCCC[C@H](C)Oc2ccc(NC(=O)Nc3ccc(C(F)(F)F)cc3)cc2C(=O)N([C@@H](C)CO)C[C@H]1C,i,+,i,+

# Screening results deposited in PubChem BioAssay by Broad Institute.
